Experimental data from ChEMBL document CHEMBL2218924, “A broad activity screen in support of a chemogenomic map for kinase signalling research and drug discovery” (Biochem J, 2013).

Experiments:
[1] = target: Mitogen-activated protein kinase 8 (Homo sapiens) (UniProt P45983); settings: at 1 µM
[2] = target: Mitogen-activated protein kinase 8 (Homo sapiens) (UniProt P45983); settings: at 10 µM
[3] = target: Mitogen-activated protein kinase 9 (Homo sapiens) (UniProt P45984); settings: at 1 µM
[4] = target: Mitogen-activated protein kinase 9 (Homo sapiens) (UniProt P45984); settings: at 10 µM
[5] = target: Mitogen-activated protein kinase 10 (Homo sapiens) (UniProt P53779); settings: at 1 µM
[6] = target: Mitogen-activated protein kinase 10 (Homo sapiens) (UniProt P53779); settings: at 10 µM
[7] = target: Vascular endothelial growth factor receptor 2 (Homo sapiens) (UniProt P35968); settings: at 1 µM
[8] = target: Vascular endothelial growth factor receptor 2 (Homo sapiens) (UniProt P35968); settings: at 10 µM
[9] = target: LIM domain kinase 1 (Homo sapiens) (UniProt P53667); settings: at 1 µM
[10] = target: LIM domain kinase 1 (Homo sapiens) (UniProt P53667); settings: at 10 µM

Mitogen-activated protein kinase 10 (Homo sapiens), sequence (P53779 whole entry): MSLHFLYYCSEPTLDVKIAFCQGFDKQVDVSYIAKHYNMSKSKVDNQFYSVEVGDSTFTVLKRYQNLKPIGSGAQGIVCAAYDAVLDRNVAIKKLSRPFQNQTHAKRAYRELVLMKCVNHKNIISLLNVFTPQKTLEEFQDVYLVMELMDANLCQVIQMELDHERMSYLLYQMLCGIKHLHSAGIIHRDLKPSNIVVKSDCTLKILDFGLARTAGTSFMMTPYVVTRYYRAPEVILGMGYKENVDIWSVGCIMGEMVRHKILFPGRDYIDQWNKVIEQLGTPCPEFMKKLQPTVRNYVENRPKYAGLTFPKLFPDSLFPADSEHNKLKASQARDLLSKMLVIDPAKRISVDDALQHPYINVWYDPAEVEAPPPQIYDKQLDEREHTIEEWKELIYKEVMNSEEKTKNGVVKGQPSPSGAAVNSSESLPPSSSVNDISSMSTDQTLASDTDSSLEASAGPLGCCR
Mitogen-activated protein kinase 9 (Homo sapiens), sequence (P45984 whole entry, looked up): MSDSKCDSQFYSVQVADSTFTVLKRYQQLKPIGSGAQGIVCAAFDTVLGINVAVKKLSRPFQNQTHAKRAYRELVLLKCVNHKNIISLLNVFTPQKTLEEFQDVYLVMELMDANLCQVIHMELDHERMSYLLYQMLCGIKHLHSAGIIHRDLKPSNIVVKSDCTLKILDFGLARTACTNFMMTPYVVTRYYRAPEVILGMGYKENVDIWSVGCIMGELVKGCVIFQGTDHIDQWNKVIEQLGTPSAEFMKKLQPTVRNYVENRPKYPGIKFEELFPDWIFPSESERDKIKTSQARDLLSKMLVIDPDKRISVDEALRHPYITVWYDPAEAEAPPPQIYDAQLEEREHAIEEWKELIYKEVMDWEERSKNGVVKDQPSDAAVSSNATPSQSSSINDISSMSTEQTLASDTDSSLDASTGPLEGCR
LIM domain kinase 1 (Homo sapiens), sequence (P53667 whole entry, looked up, the tested form may be a part): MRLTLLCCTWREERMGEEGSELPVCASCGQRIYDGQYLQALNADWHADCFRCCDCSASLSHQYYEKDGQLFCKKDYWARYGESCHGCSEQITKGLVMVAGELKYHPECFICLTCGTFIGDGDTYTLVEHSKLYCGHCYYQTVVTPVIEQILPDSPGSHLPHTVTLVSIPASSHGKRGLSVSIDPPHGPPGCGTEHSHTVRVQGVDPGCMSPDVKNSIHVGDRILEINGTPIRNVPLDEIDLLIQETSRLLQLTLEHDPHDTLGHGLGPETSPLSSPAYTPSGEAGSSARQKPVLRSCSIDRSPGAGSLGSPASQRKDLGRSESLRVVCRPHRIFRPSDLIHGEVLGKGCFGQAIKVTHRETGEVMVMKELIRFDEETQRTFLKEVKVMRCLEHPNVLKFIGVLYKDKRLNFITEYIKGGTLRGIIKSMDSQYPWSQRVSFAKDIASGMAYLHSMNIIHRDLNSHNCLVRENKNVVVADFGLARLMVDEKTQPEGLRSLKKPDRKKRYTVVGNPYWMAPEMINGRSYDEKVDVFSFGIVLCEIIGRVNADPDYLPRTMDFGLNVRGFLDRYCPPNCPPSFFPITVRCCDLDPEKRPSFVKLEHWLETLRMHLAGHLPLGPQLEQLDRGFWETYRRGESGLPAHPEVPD
Mitogen-activated protein kinase 8 (Homo sapiens), sequence (P45983 whole entry): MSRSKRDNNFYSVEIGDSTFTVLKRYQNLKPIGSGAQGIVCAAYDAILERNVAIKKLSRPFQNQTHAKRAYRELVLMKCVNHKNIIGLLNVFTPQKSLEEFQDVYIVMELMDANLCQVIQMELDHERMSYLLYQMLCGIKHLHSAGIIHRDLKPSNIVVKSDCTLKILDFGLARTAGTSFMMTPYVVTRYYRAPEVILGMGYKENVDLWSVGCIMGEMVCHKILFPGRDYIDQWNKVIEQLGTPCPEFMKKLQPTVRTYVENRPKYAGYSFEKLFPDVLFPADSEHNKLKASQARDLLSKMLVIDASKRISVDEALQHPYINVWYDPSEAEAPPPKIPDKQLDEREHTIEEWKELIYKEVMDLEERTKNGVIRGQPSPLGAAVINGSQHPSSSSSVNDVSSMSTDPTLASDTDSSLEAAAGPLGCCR
Vascular endothelial growth factor receptor 2 (Homo sapiens), sequence (P35968 whole entry, the tested form may be a part): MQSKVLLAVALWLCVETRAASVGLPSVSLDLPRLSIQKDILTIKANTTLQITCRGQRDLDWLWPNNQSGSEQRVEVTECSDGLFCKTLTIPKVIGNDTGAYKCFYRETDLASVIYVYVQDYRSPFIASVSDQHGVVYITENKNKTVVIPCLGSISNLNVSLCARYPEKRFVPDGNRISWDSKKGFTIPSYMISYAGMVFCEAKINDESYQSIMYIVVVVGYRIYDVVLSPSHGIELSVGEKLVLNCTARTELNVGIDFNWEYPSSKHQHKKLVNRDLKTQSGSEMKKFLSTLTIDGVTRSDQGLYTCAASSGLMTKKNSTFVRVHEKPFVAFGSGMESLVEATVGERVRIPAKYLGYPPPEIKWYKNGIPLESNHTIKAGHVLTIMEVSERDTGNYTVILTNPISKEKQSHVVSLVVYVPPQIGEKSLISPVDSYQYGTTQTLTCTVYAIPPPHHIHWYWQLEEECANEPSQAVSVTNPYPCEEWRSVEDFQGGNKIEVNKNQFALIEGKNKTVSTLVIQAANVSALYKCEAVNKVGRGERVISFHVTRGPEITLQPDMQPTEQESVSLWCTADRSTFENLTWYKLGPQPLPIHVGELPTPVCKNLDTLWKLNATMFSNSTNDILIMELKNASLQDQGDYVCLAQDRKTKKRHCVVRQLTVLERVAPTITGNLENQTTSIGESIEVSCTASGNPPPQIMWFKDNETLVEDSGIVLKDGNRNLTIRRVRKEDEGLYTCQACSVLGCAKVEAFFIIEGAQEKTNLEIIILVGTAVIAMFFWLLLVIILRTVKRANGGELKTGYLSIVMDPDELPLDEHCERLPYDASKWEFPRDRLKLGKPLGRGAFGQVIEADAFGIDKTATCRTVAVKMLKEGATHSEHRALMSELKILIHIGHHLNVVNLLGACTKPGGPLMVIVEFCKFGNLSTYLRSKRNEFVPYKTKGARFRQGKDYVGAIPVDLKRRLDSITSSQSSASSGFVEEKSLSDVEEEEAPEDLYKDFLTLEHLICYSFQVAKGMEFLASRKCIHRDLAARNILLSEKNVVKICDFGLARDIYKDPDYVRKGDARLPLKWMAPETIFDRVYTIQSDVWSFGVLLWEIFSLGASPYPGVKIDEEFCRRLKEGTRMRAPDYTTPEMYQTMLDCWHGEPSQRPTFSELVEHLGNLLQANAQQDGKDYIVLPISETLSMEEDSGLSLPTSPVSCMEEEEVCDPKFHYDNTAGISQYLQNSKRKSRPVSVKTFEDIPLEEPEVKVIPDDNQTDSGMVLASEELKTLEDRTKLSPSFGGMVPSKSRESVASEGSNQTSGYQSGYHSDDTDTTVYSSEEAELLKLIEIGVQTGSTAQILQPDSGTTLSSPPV

Which results are given for O=[N+]([O-])/C=C/c1ccc2c(c1)OCO2?
residual activity [1]: 120%; residual activity [2]: 102%; residual activity [3]: 99%; residual activity [4]: 103%; residual activity [5]: 88%; residual activity [6]: 92%; residual activity [7]: 101%; residual activity [8]: 85%; residual activity [9]: 114%; residual activity [10]: 97%

With COc1ccc2c(c1)/C(=C/c1cnc[nH]1)C(=O)N2 as the compound, how does the residual activity [3] read?
Its residual activity is 82%.

What about the residual activity [4] of the same compound?
Its residual activity is 47%.

And the residual activity [5]?
The residual activity was 80%.

What about the residual activity [6] of the same compound?
Its residual activity is 27%.

What about the residual activity [7] of the same compound?
Its residual activity is 47%.

And the residual activity [8]?
Its residual activity is 3%.

What about the residual activity [10] of the same compound?
The residual activity was 48%.

How did the residual activity [1] turn out when O=C1c2ccccc2-c2nc3nnnn3nc21 was run?
Its residual activity is 114%.

What about the residual activity [2] of the same compound?
Its residual activity is 83%.

And the residual activity [3]?
The residual activity was 109%.

And the residual activity [4]?
Its residual activity is 83%.

And the residual activity [5]?
Its residual activity is 112%.

And the residual activity [6]?
The residual activity was 100%.

And the residual activity [7]?
The residual activity was 109%.

And the residual activity [8]?
Its residual activity is 104%.

For COC(=O)[C@@]1(O)C[C@H]2O[C@]1(C)n1c3ccccc3c3c4c(c5c6ccccc6n2c5c31)C(=O)NC4, which residual activity [1] is on record?
Its residual activity is -12%.

And the residual activity [2]?
The residual activity was -20%.

And the residual activity [3]?
The residual activity was 5%.

And the residual activity [4]?
The residual activity was -11%.

What about the residual activity [5] of the same compound?
The residual activity was -3%.

What about the residual activity [6] of the same compound?
The residual activity was -1%.

And the residual activity [7]?
The residual activity was 3%.

What about the residual activity [8] of the same compound?
The residual activity was 0%.

What about the residual activity [9] of the same compound?
The residual activity was 6%.

What about the residual activity [10] of the same compound?
Its residual activity is 3%.

What does the source list for C[S+]([O-])c1ccc(-c2nc(-c3ccc(F)cc3)c(-c3ccncc3)[nH]2)cc1 (centres undefined)?
residual activity [1]: 111%; residual activity [2]: 95%; residual activity [3]: 74%; residual activity [4]: 30%; residual activity [7]: 107%; residual activity [8]: 60%; residual activity [9]: 110%; residual activity [10]: 82%

For CC(C)[C@H](CO)Nc1nc(Nc2cccc(Cl)c2)c2ncn(C(C)C)c2n1, which residual activity [3] is on record?
The residual activity was 90%.

And the residual activity [4]?
The residual activity was 97%.

What about the residual activity [8] of the same compound?
The residual activity was 58%.

What about the residual activity [9] of the same compound?
Its residual activity is 98%.

And the residual activity [10]?
Its residual activity is 90%.

Which results are given for CC(C)(C)c1cc(C=C(C#N)C#N)cc(Br)c1O?
residual activity [1]: 116%; residual activity [2]: 110%; residual activity [3]: 103%; residual activity [4]: 114%; residual activity [6]: 54%; residual activity [7]: 107%; residual activity [8]: 83%; residual activity [9]: 111%

For O=c1[nH]c2ccccc2n1C1CCN(Cc2ccc(-c3nc4cc5[nH]cnc5cc4nc3-c3ccccc3)cc2)CC1, which residual activity [1] is on record?
Its residual activity is 110%.

And the residual activity [2]?
Its residual activity is 86%.

And the residual activity [3]?
The residual activity was 104%.

And the residual activity [4]?
Its residual activity is 101%.

What about the residual activity [5] of the same compound?
The residual activity was 105%.

And the residual activity [6]?
The residual activity was 69%.

And the residual activity [7]?
Its residual activity is 107%.

And the residual activity [8]?
Its residual activity is 90%.

And the residual activity [9]?
Its residual activity is 115%.

What about the residual activity [10] of the same compound?
Its residual activity is 97%.

For O=C1NC(=O)c2c1c1c3ccccc3n3c1c1c2c2ccccc2n1C1CCC3O1, which residual activity [5] is on record?
Its residual activity is 63%.

And the residual activity [6]?
Its residual activity is 56%.

And the residual activity [7]?
Its residual activity is 38%.

And the residual activity [8]?
The residual activity was 18%.

For COc1cc2ncnc(Nc3ccc(OCc4ccccc4)cc3)c2cc1OC, which residual activity [1] is on record?
Its residual activity is 102%.

And the residual activity [2]?
The residual activity was 101%.

And the residual activity [3]?
The residual activity was 106%.

And the residual activity [4]?
The residual activity was 101%.

And the residual activity [5]?
The residual activity was 106%.

And the residual activity [6]?
Its residual activity is 110%.

And the residual activity [7]?
The residual activity was 60%.

And the residual activity [8]?
Its residual activity is 11%.

And the residual activity [9]?
The residual activity was 110%.

What about the residual activity [10] of the same compound?
Its residual activity is 70%.

For c1cc(-c2cnn3cc(-c4ccc(OCCN5CCCCC5)cc4)cnc23)ccn1, which residual activity [1] is on record?
The residual activity was 117%.

And the residual activity [2]?
Its residual activity is 106%.

And the residual activity [6]?
The residual activity was 82%.

What about the residual activity [7] of the same compound?
The residual activity was 4%.

What about the residual activity [8] of the same compound?
The residual activity was 1%.

What about the residual activity [10] of the same compound?
The residual activity was 27%.

O=C1Nc2ccc3ncsc3c2/C1=C/c1c[nH]cn1 was tested. Which residual activity [1] did it give?
The residual activity was 63%.

What about the residual activity [2] of the same compound?
Its residual activity is 22%.

And the residual activity [3]?
The residual activity was 71%.

And the residual activity [4]?
The residual activity was 16%.

What about the residual activity [5] of the same compound?
The residual activity was 20%.

What about the residual activity [6] of the same compound?
The residual activity was 20%.

What about the residual activity [7] of the same compound?
The residual activity was 2%.

And the residual activity [8]?
The residual activity was 0%.

What about the residual activity [9] of the same compound?
The residual activity was 55%.

And the residual activity [10]?
Its residual activity is 10%.

For CCc1nc(-c2ccc(OC)cc2)[nH]c1-c1ccncc1, which residual activity [1] is on record?
Its residual activity is 104%.

What about the residual activity [2] of the same compound?
Its residual activity is 106%.

What about the residual activity [3] of the same compound?
The residual activity was 102%.

And the residual activity [4]?
The residual activity was 105%.

And the residual activity [5]?
Its residual activity is 126%.

And the residual activity [6]?
Its residual activity is 123%.

What about the residual activity [9] of the same compound?
Its residual activity is 100%.

How did the residual activity [5] turn out when CCn1cnc2c(Nc3cccc(Cl)c3)nc(N[C@@H]3CCCC[C@@H]3N)nc21 was run?
The residual activity was 91%.

What about the residual activity [6] of the same compound?
Its residual activity is 84%.

And the residual activity [7]?
The residual activity was 85%.

What about the residual activity [8] of the same compound?
Its residual activity is 45%.

What about the residual activity [9] of the same compound?
The residual activity was 89%.

And the residual activity [10]?
The residual activity was 63%.

With COc1ccc2c(c[n+](C)c3c4cc5c(cc4ccc23)OCO5)c1OC as the compound, how does the residual activity [1] read?
The residual activity was 100%.

What about the residual activity [2] of the same compound?
The residual activity was 64%.

And the residual activity [5]?
The residual activity was 81%.

And the residual activity [6]?
The residual activity was 63%.

And the residual activity [8]?
Its residual activity is 90%.

What about the residual activity [10] of the same compound?
The residual activity was 87%.

Which residual activity [3] does the source give for COc1cc(OC)c(/C=C2\C(=O)Nc3ccccc32)c(OC)c1 here?
Its residual activity is 89%.

What about the residual activity [4] of the same compound?
Its residual activity is 88%.

And the residual activity [5]?
The residual activity was 85%.

And the residual activity [6]?
Its residual activity is 103%.

And the residual activity [7]?
Its residual activity is 96%.

What about the residual activity [8] of the same compound?
The residual activity was 91%.

What about the residual activity [9] of the same compound?
The residual activity was 83%.

What about the residual activity [10] of the same compound?
The residual activity was 83%.

Which residual activity [3] does the source give for N/C(=N\[N+](=O)[O-])N/N=C\c1ccc(-c2cccc([N+](=O)[O-])c2)o1 here?
The residual activity was 100%.

What about the residual activity [4] of the same compound?
The residual activity was 98%.

And the residual activity [5]?
The residual activity was 95%.

And the residual activity [6]?
The residual activity was 79%.

And the residual activity [7]?
The residual activity was 92%.

What about the residual activity [8] of the same compound?
The residual activity was 84%.
